Assay outcomes: PubChem BioAssay, National Center for Advancing Translational Sciences (NCATS)
IL1B secr inh: inflammasome signaling inhibition, IL-1 beta readout | THP-1 LPS/ATP IL-1B secretion, AlphaLISA, 16 h; active compounds read low | activity change, % at 57.5 µM | 4.7% of 360,000 active | AID 743279; in the data active = activity change below about -50%; inconclusive = mostly about -30% to -49%
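Secreted IL-1B measured by AlphaLISA bead assay after 16 h compound exposure of THP-1 cells; compounds (final up to 57.5 uM) added 1 h before LPS (250 ng/mL) and ATP (1.25 mM) stimulation; lower signal means less secretion.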
HT1080 IDH1KD tx: kills HT-1080 cells with IDH1 knockdown | HT-1080 IDH1 knockdown viability, ATP luminescence, 48 h | Potency, µM (highest dose often 46.1 µM), without a hit: at the highest dose activity, negative = toxicity, most hits filed as cytotoxic | 2% of 360,000 active | AID 686971;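 also: potency is read from the fitted curve at half-maximal effect; 0% = DMSO wells and -100% = cell-free medium wells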
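Luminescent ATP read-out (CellTiter-Glo, 10 min at room temperature) after 48 h compound exposure at 37 °C gave viability of IDH1-knockdown HT-1080 cells. Activity was normalised to DMSO and cell-free wells, then fitted as concentration-response curves.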
uPA surface inh: cell surface uPA generation inhibition; cell surface uPA generation assay, qHTS; Potency, µM (series often up to 38.3 µM), for the others: at the highest dose activity change, negative = inhibition, most hits filed as inhibitors; 0.31% of 330,000 active; active = well fitted inhibition curve with a large enough effect; inconclusive = small, poorly fitted or top-dose-only effect; inactive = no such curve, though single readings can be large or run the other way; tested in mouse RAW 264.7 cells; also: potency is read from the fitted curve at half-maximal effect; nearly all actives have a fitted effect of over 55% in size
HT1080-NT tox: kills 2HG-producing HT-1080-NT fibrosarcoma cells. HT-1080-NT fibrosarcoma viability, CellTiter-Glo ATP luminescence, 48 h. Potency, µM (highest dose often 46.1 µM), for inactives: top-dose activity, negative = less viability, actives largely listed as cytotoxic. 1.6% of 360,000 active. AID 686970;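 also: NT is the 2HG producing partner of a matched IDH1 knockdown line; potency is read from the fitted curve at half-maximal effect; 0% = DMSO-treated cells and -100% = media-only wells without cells; nearly all actives have a fitted effect of over 55% in size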
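Viability by CellTiter-Glo luminescence after 48 h compound exposure at 37C of HT-1080-NT cells (750/well, RPMI, 5% FBS). % activity scaled between DMSO wells and medium-only wells, then curve-fitted and categorized by curve class.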
TDP1 cell noCPT: qHTS for Inhibitors of human tyrosyl-DNA phosphodiesterase 1 (TDP1): qHTS in cells in absence of CPT. 15% of 420,000 active. DT40 Tdp1-/- hTDP1 cells, no CPT, ATP luminescence, 48 h. Potency, µM (doses to about 46.2 µM), without a hit: top-dose activity change, negative = growth inhibition, usual class: inhibitors; also: potency is read from the fitted curve at half-maximal effect; nearly all actives have a fitted effect of over 55% in size
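No-CPT arm: Tdp1-/-;hTDP1 DT40 cells (400/well) plus compounds, incubated ≥48 hr at 37 °C. Readout CellTiter-Glo luminescence.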
TDP1 cell CPT: DT40-hTDP1 cell growth loss with CPT; chicken DT40 Tdp1-/-;hTDP1 cells + 20 nM CPT, ATP luminescence, 48 h; Potency, µM (doses to about 46.2 µM), for the others: at the highest dose activity change, negative = growth inhibition, most hits filed as inhibitors; 12% of 420,000 active; AID 686979; also: potency is read from the fitted curve at half-maximal effect; nearly all actives have a fitted effect of over 55% in size
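Chicken DT40 Tdp1-/- cells complemented with human TDP1, 400 cells/well, exposed to compounds plus 20 nM camptothecin for at least 48 h at 37 C; viability read as ATP content by CellTiter-Glo luminescence.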
Active calls of the source: *; [ ] = another dose, or the depositor's remark. Hits are enriched below; roughly 19% of the tested compounds scored in any of these assays. Unless noted, calls follow the shape of the dose curve; as a rule, active = well fitted curve in the direction sought with a large enough effect; inconclusive = small, poorly fitted or top-dose-only effect, or another doubt; inactive = no such curve, though single readings can be large; an effect the other way counts as inactive or inconclusive. Unless noted, % is scaled to controls: 0 for no effect and ±100 for the full control effect.

What do the screens show for `C[n+]1c2n(c3ccccc31)N=C(c1ccc(Br)cc1)CS2`?
IL1B secr inh: -88.8*; HT1080 IDH1KD tx: 12.6µM*; HT1080-NT tox: inconclusive; TDP1 cell noCPT: 0.517µM*; TDP1 cell CPT: 0.651µM*

How did CC(Oc1ccccc1Cl)C(=O)N(Cc1cccs1)C1CCS(=O)(=O)C1 (stereo not given) do in these assays?
IL1B secr inh: -17.4; HT1080 IDH1KD tx: -1.0%; uPA surface inh: 16.9%; HT1080-NT tox: -3.1%; TDP1 cell noCPT: inconclusive; TDP1 cell CPT: -24.0%

Results for Cc1cc(C)c2c(-n3cccc3)c(NC(=O)OC(C)C)sc2n1 ?
IL1B secr inh: -3.9; HT1080 IDH1KD tx: -7.1%; uPA surface inh: -3.2%; HT1080-NT tox: -1.2%; TDP1 cell noCPT: 20.6µM*; TDP1 cell CPT: 18.4µM*

Results for COc1ccc(C(=O)/C=C/c2ccc(N(C)C)cc2)c(OC)c1 ?
IL1B secr inh: -100.1*; HT1080 IDH1KD tx: inconclusive; uPA surface inh: -21.2%; HT1080-NT tox: inconclusive; TDP1 cell noCPT: 10.3µM*; TDP1 cell CPT: 7.31µM*

Results for C/C=C/c1cccc(-c2nc(C(=O)N3CCCCC3)cc3c2[C@@H](CCO)N(C(=O)NC(C)C)C3)c1 ?
IL1B secr inh: -20.7; HT1080 IDH1KD tx: 15.8%; HT1080-NT tox: 13.2%; TDP1 cell noCPT: -7.2%; TDP1 cell CPT: -3.2%

How did Cc1ccc(SCc2[nH]nc3c2C(c2ccc(C)o2)C(C#N)=C(N)O3)cc1 (stereo not given) do in these assays?
IL1B secr inh: -4.8; HT1080 IDH1KD tx: inconclusive; HT1080-NT tox: -17.4%; TDP1 cell noCPT: 16.4µM*; TDP1 cell CPT: 16.4µM*

Results for Cc1ccc(NC(=O)COC(=O)C2(CC(=O)NC(C)(C)C)CCCC2)cc1C ?
IL1B secr inh: -92.2*; HT1080 IDH1KD tx: -13.5%; uPA surface inh: -1.7%; HT1080-NT tox: -13.4%; TDP1 cell noCPT: inconclusive; TDP1 cell CPT: inconclusive

What do the screens show for `Brc1cccc(CN2CCCCCC2)c1`?
IL1B secr inh: 10.9; HT1080 IDH1KD tx: 13.8%; uPA surface inh: -4.5%; HT1080-NT tox: 4.0%; TDP1 cell noCPT: 10.9%; TDP1 cell CPT: -16.0%

Results for CCOc1ccc2nc(N3CCCC(C(=O)NCCCN4CCCCC4)C3)sc2c1 (stereo not given) ?
IL1B secr inh: 0.0; HT1080 IDH1KD tx: inconclusive; uPA surface inh: -20.2%; HT1080-NT tox: 18.4µM*; TDP1 cell noCPT: inconclusive; TDP1 cell CPT: inconclusive

What do the screens show for `Cc1c(CN(C)C(=O)c2nn(C)cc2[N+](=O)[O-])cnn1C`?
IL1B secr inh: 99.9; HT1080 IDH1KD tx: 11.9%; uPA surface inh: 1.5%; HT1080-NT tox: 9.9%; TDP1 cell noCPT: -25.0%; TDP1 cell CPT: -7.8%

How did Cc1ccc(C)c(-n2c3nc(=O)n(C)c(=O)c-3cc3ccccc32)c1 do in these assays?
IL1B secr inh: 12.1; HT1080 IDH1KD tx: -2.7%; uPA surface inh: 9.9%; HT1080-NT tox: -10.5%; TDP1 cell noCPT: inconclusive; TDP1 cell CPT: -5.1%

What do the screens show for `CCCNC(=O)c1nn2c(C(F)(F)F)cc(-c3ccccc3)nc2c1Br`?
IL1B secr inh: 14.1; HT1080 IDH1KD tx: 10.5%; uPA surface inh: 4.1%; HT1080-NT tox: 13.8%; TDP1 cell noCPT: inconclusive; TDP1 cell CPT: -22.3%

What do the screens show for `COc1ccc(NS(=O)(=O)c2cccs2)cc1S(=O)(=O)N1CCCCC1`?
IL1B secr inh: 7.3; HT1080 IDH1KD tx: -14.0%; uPA surface inh: 5.9%; HT1080-NT tox: -10.9%; TDP1 cell noCPT: inconclusive; TDP1 cell CPT: inconclusive

Results for CC1=C(C(N)=O)C(c2ccc(C(C)C)cc2)n2nc(SCc3ccccc3F)nc2N1 (stereo not given) ?
TDP1 cell noCPT: -0.3%; TDP1 cell CPT: -2.6%

What do the screens show for `O=c1cc(-c2ccccc2)n2c(SCc3ccc([N+](=O)[O-])cc3)nnc2[nH]1`?
TDP1 cell noCPT: -17.7%; TDP1 cell CPT: -118.0%

What do the screens show for `Cn1ccnc1SCC(=O)Nc1ccc(Cl)cn1`?
IL1B secr inh: 1.5; HT1080 IDH1KD tx: 4.2%; uPA surface inh: 0.8%; HT1080-NT tox: 16.9%; TDP1 cell noCPT: 0.0%; TDP1 cell CPT: 11.6%

Results for COc1ccc(-n2c(=O)cnc3cnc(Oc4cccc(Cl)c4)nc32)cc1 ?
TDP1 cell noCPT: inconclusive; TDP1 cell CPT: 5.7%

Results for COC(=O)C=C1CCC2C3CCC4=CC(=O)C(Br)CC4(C)C3C(=O)CC12C (stereo not given) ?
IL1B secr inh: -94.6*; HT1080 IDH1KD tx: -14.9%; uPA surface inh: -7.6%; HT1080-NT tox: -10.9%; TDP1 cell noCPT: 16.4µM*; TDP1 cell CPT: inconclusive

Results for O=C(N/N=C/c1ccc[nH]1)c1sc2ccccc2c1Cl ?
IL1B secr inh: 37.3; HT1080 IDH1KD tx: inconclusive; uPA surface inh: -5.1%; HT1080-NT tox: inconclusive; TDP1 cell noCPT: 13µM*; TDP1 cell CPT: 13µM*

Results for Cc1ccc(Nc2cc(C)nc(-n3nc(C)cc3C)n2)cc1 ?
TDP1 cell noCPT: 3.66µM*; TDP1 cell CPT: 3.26µM*

What do the screens show for `O=C(Nc1ccc(N2CCOCC2)cc1)c1cnccn1`?
IL1B secr inh: -13.4; HT1080 IDH1KD tx: -19.6%; uPA surface inh: -2.9%; HT1080-NT tox: -2.6%; TDP1 cell noCPT: -9.7%; TDP1 cell CPT: -9.9%

Results for CCn1c(SCC(=O)Nc2ccccc2OC)nc2ccccc2c1=O ?
IL1B secr inh: -71.7*; HT1080 IDH1KD tx: -8.5%; uPA surface inh: -0.6%; HT1080-NT tox: 1.0%; TDP1 cell noCPT: inconclusive; TDP1 cell CPT: inconclusive

Results for Cc1cc(C(=O)Nn2c(-c3ccc(Br)cc3)nc3ccccc3c2=O)ccc1[N+](=O)[O-] ?
IL1B secr inh: 25.0; HT1080 IDH1KD tx: inconclusive; uPA surface inh: 1.1%; HT1080-NT tox: 32.6µM*; TDP1 cell noCPT: inconclusive; TDP1 cell CPT: 29.1µM*

Results for COc1ccc(C2(C)NC(=O)N(CC(=O)Nc3ccc(Br)cc3F)C2=O)cc1OC (stereo not given) ?
IL1B secr inh: -19.0; HT1080 IDH1KD tx: -10.4%; uPA surface inh: -2.9%; HT1080-NT tox: -18.3%; TDP1 cell noCPT: -8.2%; TDP1 cell CPT: 2.7%

How did Cc1ccc(Cn2c(C(=O)O)c(CNCc3ccccc3Cl)c3ccc(C)cc32)cc1 do in these assays?
TDP1 cell noCPT: inconclusive; TDP1 cell CPT: 23.1µM*

What do the screens show for `CC(C)OCCCn1c(SCc2ccccc2C#N)nc2c(sc3ccccc32)c1=O`?
TDP1 cell noCPT: -1.3%; TDP1 cell CPT: 9.2%

Results for Cc1ccc(S(=O)(=O)NCC(=O)N2CCN(c3ccc(F)cc3)CC2)cc1 ?
IL1B secr inh: -8.3; HT1080 IDH1KD tx: 0.9%; uPA surface inh: 8.4%; HT1080-NT tox: 8.6%; TDP1 cell noCPT: -7.7%; TDP1 cell CPT: -4.0%

What do the screens show for `Cc1ccc2nc(Cl)c(CNCc3ccccc3)cc2c1`?
IL1B secr inh: 0.2; HT1080 IDH1KD tx: 0.5%; uPA surface inh: -4.6%; HT1080-NT tox: -1.8%; TDP1 cell noCPT: inconclusive; TDP1 cell CPT: inconclusive

How did Cc1nn(CC(=O)Nc2sc3c(c2C#N)CCC(C(C)(C)C)C3)c(C)c1[N+](=O)[O-] (stereo not given) do in these assays?
IL1B secr inh: -2.9; HT1080 IDH1KD tx: 24.2%; uPA surface inh: 3.5%; HT1080-NT tox: 14.7%; TDP1 cell noCPT: 18.4µM*; TDP1 cell CPT: 25.9µM*
